Rows were chosen to be rich in hits. Some 21% of all compounds tested hit in one or more screens of this group.
ClpP mod – qHTS Assay for Activators of ClpP; AID 651965, 2013; actives 1.9% (n = 340,000); purified B. subtilis ClpP, FRET peptide cleavage, 20 min; Potency, µM (top dose mostly 57.5 µM); ATP-dependent Clp protease proteolytic subunit (Bacillus subtilis (strain 168)), P80244; active means well fitted falling curve with a large enough effect; inconclusive means small, poorly fitted or top-dose-only effect; inactive means no such curve, though single readings can be large or run the other way; further: the source files actives as falling curves though it sought activators and does not explain the sign; nearly all actives have a fitted effect of over 65% in size
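Purified B. subtilis ClpP, 10 microg/mL final in Tris/HCl pH8 with KCl, BSA, glycerol and Tween-20, cleaved an Abz/nitrotyrosine-quenched decapeptide. Fluorescence (ex 320, em 430) was read at 0 and 20 min at room temperature. Delta was normalized to 5.8 microM ADEP and DMSO/no-enzyme controls.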
TDP1 cell noCPT – qHTS for Inhibitors of human tyrosyl-DNA phosphodiesterase 1 (TDP1): qHTS in cells in absence of CPT; DT40 Tdp1-/- hTDP1 cells, no CPT, ATP luminescence, 48 h; Potency, µM (top dose mostly 46.2 µM), actives largely listed as inhibitors; actives 15% (n = 420,000); further: nearly all actives have a fitted effect of over 55% in size
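Seeded 400 DT40-hTDP1 cells/well (vehicle DMSO, no 20 nM CPT); pinned compounds; ≥48 hr at 37 °C; CellTiter-Glo luminescence as viability measure.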
D3 ag – agonists of human D3 dopamine receptor. P35462. D3R DiscoveRx beta-arrestin cells, luminescence, 90 min. max activation, %. actives 0.58% (n = 410,000); in the data active means max activation above about 30%
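Agonist mode: compounds and dopamine controls were applied to plated cells for 90 min at 37 degrees C after an overnight attachment at 1500 cells/well. Luminescent read-out followed 30 - 60 minutes at room temperature with DiscoveRx detection reagent.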
D3 antag – antagonists of human D3 dopamine receptor. max response, negative = inhibition, %. P35462. D3R cells, DiscoveRx beta-arrestin luminescence, antagonist mode; hits give low values. actives 2.5% (n = 360,000); in the data active means max response below about -50%; inconclusive means no clear call, values can overlap the other calls
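Cells plated overnight at 1500 cells/well, then exposed to library compounds with dopamine controls for 90 minutes at 37 degrees C. DiscoveRx reagent added for 30–60 minutes at room temperature; luminescence read, quantitative HTS format.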
IL-1B inflam inh – blocks inflammasome-driven IL-1 beta release | THP-1 LPS/ATP IL-1B secretion, AlphaLISA, 16 h; hits give low values | actives 4.7% (n = 360,000) | activity change, % at 57.5 µM; in the data active means activity change below about -50%; inconclusive means mostly about -30% to -49%
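THP-1 cells pretreated 1 hr with compounds (up to 57.5 uM final), then stimulated with LPS (250 ng/mL final) plus ATP (1.25 mM final); secreted IL-1B measured by AlphaLISA after 16 hr, decreased signal indicating inhibition.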
DT40 TDP1 CPT – growth inhibition of DT40 Tdp1-/-;hTDP1 cells with camptothecin (screen for TDP1 inhibitors); Potency, µM (titrated, usually from 46.2 µM), actives largely listed as inhibitors; actives 12% (n = 420,000); AID 686979; chicken DT40 Tdp1-/-;hTDP1 cells + 20 nM CPT, ATP luminescence, 48 h; further: nearly all actives have a fitted effect of over 55% in size
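Chicken DT40 Tdp1-/- cells stably complemented with human TDP1 were seeded at 400 cells/well in medium containing 20 nM camptothecin, exposed to pin-transferred compounds, and grown at 37 °C for at least 48 hr. Viability was read as ATP luminescence.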
Each line names hits and unclear results; the compound was inactive in the other large screens. Unless noted, the call rests on the fitted dose curve; in most records, active means well fitted inhibition curve with a large enough effect; inconclusive means small, poorly fitted or top-dose-only effect; inactive means flat fitted curve, though single readings scatter.

O=Cc1cc2ccccc2nc1SCc1ccc(Cl)cc1	TDP1 cell noCPT 1µM, D3 antag inconclusive, DT40 TDP1 CPT 1µM
CCC(=O)OCc1cnc(C)c2oc(=O)c(C(=O)Nc3ccccc3C(F)(F)F)cc12	none (no result: D3 antag, IL-1B inflam inh)
COc1ccc(Oc2nc3c(C)cccn3c(=O)c2/C=C(\C#N)c2nc3ccccc3[nH]2)cc1	TDP1 cell noCPT inconclusive, DT40 TDP1 CPT inconclusive (no result: D3 antag, IL-1B inflam inh)
COc1ccccc1/C=C/C(=O)NC(=S)NC(C)C	TDP1 cell noCPT 16µM, DT40 TDP1 CPT inconclusive
CCCn1c(-c2cccs2)nc2nc3ccccc3nc21	TDP1 cell noCPT 16µM, DT40 TDP1 CPT 18µM
CCOC(=O)C1CCCN(C(=O)c2cc3c(=O)n(C)c4ccccc4c3s2)C1 (configuration not stated)	TDP1 cell noCPT inconclusive, DT40 TDP1 CPT inconclusive (no result: D3 antag, IL-1B inflam inh)
Cc1ccccc1Nc1nnc(-c2ccc(C)c(S(=O)(=O)NCC3CCCO3)c2)c2ccccc12 (configuration not stated)	TDP1 cell noCPT 13µM, DT40 TDP1 CPT inconclusive (no result: D3 antag, IL-1B inflam inh)
O=C(NC(c1ccc(Cl)cc1)c1ccsc1)C1CCN(Cc2cccc(Cl)c2)CC1 (configuration not stated)	TDP1 cell noCPT 4.6µM, D3 antag -50, DT40 TDP1 CPT 5.2µM
COC(=O)c1nn(-c2ccccc2)c2nnc(Cc3ccc(C)cc3)c(=O)n12	none
CCC(C)c1ccc(-c2cc(C(=O)OCC(=O)Nc3cc(C)on3)c3ccccc3n2)cc1 (configuration not stated)	TDP1 cell noCPT 16µM, DT40 TDP1 CPT inconclusive
CC(C)C[C@@H](CN1CCC[C@H]1CN1C(=O)C(=O)NC[C@@H]1Cc1ccccc1)N1C[C@H](Cc2ccc(O)cc2)N(CCc2ccccc2)C(=O)C1=O	TDP1 cell noCPT inconclusive, DT40 TDP1 CPT inconclusive
O=C(O)C1Oc2ccccc2C1c1ccccc1 (configuration not stated)	none (no result: ClpP mod)
O=C(CSc1n[nH]c(-c2ccncc2)n1)Nc1ccc(Br)cc1	none
Oc1cccc(C(O)CNCc2ccc(-c3ccccc3)cc2)c1 (configuration not stated)	TDP1 cell noCPT inconclusive, IL-1B inflam inh -51, DT40 TDP1 CPT 18µM (no result: ClpP mod)
CCn1c(O)c(/C=C2\C=NN=C2c2ccccc2)sc1=S	TDP1 cell noCPT inconclusive, IL-1B inflam inh inconclusive
COc1ccccc1-c1nnc(SCC(=O)Nc2ccc3[nH]c(=O)[nH]c3c2)n1N	none
Nc1c(C(=O)O)sc2nc(-c3ccccc3)cc(-c3ccc(Cl)cc3)c12	none (no result: ClpP mod)
CCOc1ccc(-c2cc(C(=O)N3CCCC3)c3ccccc3n2)cc1	ClpP mod 14.1µM, TDP1 cell noCPT 23.1µM, DT40 TDP1 CPT inconclusive
CCOc1ccc(NC(=O)CN2C(=O)NC(C)(c3ccc(OC(F)F)cc3)C2=O)cc1 (configuration not stated)	TDP1 cell noCPT 23µM, IL-1B inflam inh -67, DT40 TDP1 CPT 18µM (no result: ClpP mod)
CN(C(=O)CSc1nncc2ccccc12)c1ccccc1	IL-1B inflam inh -87
Fc1ccccc1N1CCN(Cc2nc(-c3ccccc3)no2)CC1	D3 antag inconclusive
Cn1c(=O)n(C)c2cc(S(=O)(=O)Nc3ccccc3O)ccc21	TDP1 cell noCPT inconclusive, DT40 TDP1 CPT inconclusive
CC1(c2ccc(OC(F)F)cc2)NC(=O)N(CC(=O)c2ccc3c(c2)OCO3)C1=O (configuration not stated)	none (no result: ClpP mod)
N=c1c(C(=O)NCc2ccccc2)cc2c(=O)n3ccccc3nc2n1Cc1ccco1	TDP1 cell noCPT inconclusive, IL-1B inflam inh inconclusive, DT40 TDP1 CPT inconclusive
O=C(NCc1ccc(F)cc1)c1cc(S(=O)(=O)N2CCCCC2)ccc1N1CCOCC1	TDP1 cell noCPT inconclusive, DT40 TDP1 CPT inconclusive
S=C(c1ccc(OCc2ccccc2)cc1)N1CCCC1	TDP1 cell noCPT inconclusive, DT40 TDP1 CPT 18µM
CC1CCN(c2ccc(NC(=O)c3ccccc3[N+](=O)[O-])cc2)CC1	D3 antag inconclusive (no result: ClpP mod)
CC(C)C(=O)NC(=S)Nc1ccc(CN2CCOCC2)cc1	none
C[N+]1(CCC(=O)c2ccccc2)CCCCC1	TDP1 cell noCPT 2.59µM, DT40 TDP1 CPT 3.26µM
Cc1c[nH]c2cccc(OCC(O)CNC(C)(C)C)c12 (configuration not stated)	none
CCCC(=O)Nc1ccc(S(=O)(=O)N2CCc3ccccc32)cc1	TDP1 cell noCPT inconclusive, DT40 TDP1 CPT inconclusive
CCCCN(CC)CCNC(=O)c1cc2c(C)nc3ccccc3c2o1	TDP1 cell noCPT 23µM, D3 antag inconclusive, DT40 TDP1 CPT 16µM
CC(C)(C)c1cc(C(c2cccnc2)N2CCN(CCO)CC2)cc(C(C)(C)C)c1O (configuration not stated)	TDP1 cell noCPT 2.3µM, IL-1B inflam inh -102, DT40 TDP1 CPT 1.5µM
CCOC(=O)C1=C(COC(=O)Cc2ccc(Br)cc2)NC(=O)NC1C (configuration not stated)	TDP1 cell noCPT inconclusive
COCCn1c(=O)c(-c2cc(F)cc(F)c2)nc2cnc(N(C)C)nc21	none (no result: ClpP mod, D3 ag, D3 antag, IL-1B inflam inh)
CCOc1ccccc1C1C(C(=O)OC)=C(N)OC2=C1C(=O)CCC2 (configuration not stated)	none
COCCN(C(=O)c1ccccc1F)c1nc(-c2ccc(OC)cc2)cs1	TDP1 cell noCPT inconclusive, IL-1B inflam inh inconclusive
CCCCC1=CC2=C(c3ccco3)C(=O)C(C)(OC(=O)c3ccc(OC)cc3)C(=O)C2=CN1Cc1ccccc1 (configuration not stated)	TDP1 cell noCPT 4.61µM, DT40 TDP1 CPT 5.17µM
CCc1c(C)sc2nc3c(C(=O)N4CCOCC4)cc(C(=O)c4ccccc4O)cn3c(=O)c12	TDP1 cell noCPT 14.6µM, IL-1B inflam inh -64.2, DT40 TDP1 CPT 23.1µM (no result: ClpP mod)
CS(=O)(=O)N1CCC2(CC1)CN(C(=O)Nc1cccc(F)c1)C2	none (no result: ClpP mod, D3 ag, D3 antag, IL-1B inflam inh)
C#CCOc1c(Br)cc(C2C(C(=O)OC)=C(C)NC3=C2C(=O)c2ccccc23)cc1OCC (configuration not stated)	TDP1 cell noCPT 5.8µM, DT40 TDP1 CPT inconclusive (no result: D3 antag, IL-1B inflam inh)
Cc1ccc(N2CC(C(=O)N3CCCCCC3)CC2=O)cc1 (configuration not stated)	none
CC(=O)O/N=C1\C(=O)N(Cc2ccc(C)cc2)c2ccccc21	TDP1 cell noCPT inconclusive, IL-1B inflam inh -94 (no result: ClpP mod)
Cc1ccc(Cl)c(NC(=O)COC(=O)c2cc[n+]([O-])cc2)c1Cl	none
Cc1ccc(Cc2c(-c3cccc(Br)c3)nc3cc(C)c(Br)c(C)n23)cc1	TDP1 cell noCPT inconclusive, DT40 TDP1 CPT inconclusive
COCOCCn1cc(CN2CCS(=O)(=O)N(Cc3ccc(-c4ccc(Cl)c(Cl)c4)cc3)C(C(C)C)C2=O)nn1 (configuration not stated)	TDP1 cell noCPT 2.3µM, DT40 TDP1 CPT 2.3µM
Cc1ccc(C)c(NC(=O)c2cc3ccccc3o2)c1	none
C[C@H]1CN([C@@H](C)CO)C(=O)c2cc(NC(=O)c3ccncc3)ccc2O[C@H]1CN(C)Cc1ccc(C(=O)O)cc1	none
CCC[N+](CC#Cc1ccccc1)(CCC)CC(=O)c1ccc(Cl)cc1	TDP1 cell noCPT 26µM, IL-1B inflam inh -71, DT40 TDP1 CPT inconclusive
CC1CCCN(S(=O)(=O)c2cnc[nH]2)C1 (configuration not stated)	D3 ag 33

From PubChem BioAssay
